According to PubChem BioAssay (NCI):
The panel holds about 79,000 compounds, 15% with a hit somewhere; the sample as a whole holds those more often. Unmarked numbers belong to inactive results. Active and inactive are the calls of the source. Cut-off read from the data, not from the text of the source: active = growth inhibition above about 70%; inactive = the rest.

What was measured:
[1] = NCI Yeast Anticancer Drug Screen. Data for the rad50 strain (AID 155);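 note: 0% = growth of vehicle-only cultures of the same strain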; conditions: S. cerevisiae rad50 strain growth inhibition, stronger effect = higher value
Method in brief: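 Growth of the mutant yeast was measured after compound exposure and referenced to vehicle-treated cultures.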

[2] = NCI Yeast Anticancer Drug Screen. Data for the mec2-1 strain (AID 157); conditions: S. cerevisiae mec2-1 strain, stronger effect = higher value
Method in brief: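 Compounds were applied to mec2-1 yeast cells. Their growth was then compared with that of vehicle-treated cultures to give growth inhibition.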

[3] = NCI Yeast Anticancer Drug Screen. Data for the sgs1 mgt1 strain (AID 161);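 note: 0% = growth of cultures given vehicle only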; conditions: S. cerevisiae sgs1 mgt1 strain, stronger effect = higher value
Method in brief: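 Compounds are added to genetically altered yeast, and growth is compared with cultures given vehicle alone to give percent inhibition.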

[4] = NCI Yeast Anticancer Drug Screen. Data for the cln2 rad14 strain (AID 165);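 note: 0% = growth equal to vehicle treated cultures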; conditions: S. cerevisiae cln2 rad14 strain, stronger effect = higher value
Method in brief: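 Strain: cln2 rad14 yeast, altered in cell cycle control and DNA damage repair. Read-out: growth inhibition vs vehicle.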

[5] = NCI Yeast Anticancer Drug Screen. Data for the bub3 strain (AID 167); conditions: S. cerevisiae bub3 mutant strain, stronger effect = higher value
Method in brief: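 Whole-cell yeast assay. The mutant strain was incubated with compounds, and growth inhibition was determined by comparison with vehicle-treated cells.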

[6] = NCI Yeast Anticancer Drug Screen. Data for the mlh1 rad18 strain (AID 175); conditions: S. cerevisiae mlh1 rad18 strain growth inhibition, stronger effect = higher value
Method in brief: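 A repair-deficient yeast strain is exposed to test compound, and growth is scored relative to vehicle-treated controls.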

[7] = at 5.0 µM (retest, dose inferred, filed as 0.5)
[8] = at 50.0 µM (retest, dose inferred, filed as 5.0)

| SMILES | growth inhibition [1, 7] | growth inhibition [1, 8] | growth inhibition ([1]; at 50.0 µM) | growth inhibition [2, 7] | growth inhibition [2, 8] | growth inhibition ([2]; at 50.0 µM) | growth inhibition [3, 7] | growth inhibition [3, 8] | growth inhibition ([3]; at 50.0 µM) | growth inhibition [4, 7] | growth inhibition [4, 8] | growth inhibition ([4]; at 50.0 µM) | growth inhibition [5, 7] | growth inhibition [5, 8] | growth inhibition ([5]; at 50.0 µM) | growth inhibition [6, 7] | growth inhibition [6, 8] | growth inhibition ([6]; at 50.0 µM) |
| --- | --- | --- | --- | --- | --- | --- | --- | --- | --- | --- | --- | --- | --- | --- | --- | --- | --- | --- |
| N#CSCc1c(Cl)cccc1Cl | 57% | 59% | 81.7% (active) | 40% | 48% | 75.8% (active) | 18% | 92% (active) | 82.7% (active) | 68% | 94% (active) | 64.5% | 64% | 95% (active) | 79.1% (active) | 30% | 48% | 79.8% (active) |
| CC(C)C(OC(=O)c1ccc(NCc2cc(O)ccc2O)cc1)C(C)C | 21% | 97% (active) | 89.5% (active) | 23% | 99% (active) | 92% (active) | 35% | 99% (active) | 90.6% (active) | 21% | 99% (active) | 88% (active) | 29% | 99% (active) | 89.8% (active) | 27% | 99% (active) | 86% (active) |
| c1ccc2c(c1)Nc1ccccc1[P+]21c2ccccc2Nc2ccccc21 | 98% (active) | 99% (active) | 82.8% (active) | 99% (active) | 99% (active) | 98.8% (active) | 99% (active) | 99% (active) | 59.4% | 99% (active) | 99% (active) | 84.3% (active) | 99% (active) | 99% (active) | 98.7% (active) | 99% (active) | 99% (active) | 98.6% (active) |
| CCCCN(CCCC)Cc1cc(Nc2c3ccc(Cl)cc3nc3ccc(OC)cc23)ccc1O | 4% | 91% (active) | 79.2% (active) | 10% | 56% | 86.7% (active) | -19% | 95% (active) | 75.4% (active) | -4% | 23% | 89.5% (active) | -3% | 36% | 58.4% | 7% | 79% (active) | 98.1% (active) |
| CCC1(c2ccc(N3C(=O)c4ccccc4C3=O)cc2)CCC(=O)NC1=O (configuration not stated) | 1% | -3% | -5.4% | -36% | -24% | -13.2% | -20% | 5% | 86.3% (active) | -17% | 3% | 9.4% | -17% | -19% | -8.6% | -27% | -25% | 5.4% |
| CC(C)Cc1ncc(CC(C)C)n(O)c1=O | 34% | 97% (active) | 89.2% (active) | 26% | 98% (active) | 87.8% (active) | 41% | 97% (active) | 91% (active) | -6% | 97% (active) | 81.3% (active) | 10% | 99% (active) | 89.5% (active) | 61% | 98% (active) | 89.9% (active) |
| CCOC(=O)/C=C/c1ccc([N+](=O)[O-])o1 | 18% | 91% (active) | 73.2% (active) | 3% | 72% (active) | 31.4% | 21% | 93% (active) | 91.5% (active) | 4% | 58% | 34.5% | 11% | 82% (active) | 27.1% | 28% | 93% (active) | 85.5% (active) |
| C/C(=C\c1ccccc1)c1ccncc1 | -17% | 48% | 64.7% | 14% | 12% | 44.2% | -8% | 51% | 65.6% | -8% | 21% | 35.9% | -9% | 48% | 45.8% | -11% | 24% | 54.9% |
| CC(=O)OC12CC(C(F)(F)F)(C(F)(F)F)OC1(OC(C)=O)CC(C(F)(F)F)(C(F)(F)F)O2 (configuration not stated) | 1% | 15% | 49.5% | -8% | 48% | 29.8% | 4% | 66% | 50.2% | 18% | 56% | 71% (active) | 7% | 28% | 67.1% | -4% | 66% | 86.3% (active) |
| C[n+]1c(-c2cccc(OCCCCCCCCOc3cccc(-c4c5cc(N)ccc5c5ccc(N)cc5[n+]4C)c3)c2)c2cc(N)ccc2c2ccc(N)cc21 | 99% (active) | 97% (active) | 85.3% (active) | 99% (active) | 99% (active) | 88.2% (active) | 97% (active) | 98% (active) | 89.8% (active) | 98% (active) | 97% (active) | 89.8% (active) | 99% (active) | 98% (active) | 88.5% (active) | 96% (active) | 97% (active) | 89.3% (active) |
| COC(=O)Nc1nc2ccc(C(=O)c3ccccc3)cc2[nH]1 | 0% | -9% | 55% | 3% | -7% | 46.9% | -1% | -5% | 43.8% | -1% | -24% | 45% | 10% | 16% | 71.5% (active) | 1% | 17% | 67.5% |
| Cc1cccc(/C=N/Nc2cc(C)c3ccccc3n2)n1 | 10% | 89% (active) | 96.8% (active) | 10% | 96% (active) | 89.2% (active) | 16% | 96% (active) | 97.8% (active) | 5% | 86% (active) | 82.3% (active) | -5% | 95% (active) | 93.6% (active) | 14% | 96% (active) | 82.8% (active) |
| CCN(CC)CCOc1ccc(/C=C/c2ccccc2)cc1 | 2% | 99% (active) | 73% (active) | 0% | 99% (active) | 77.7% (active) | 5% | 98% (active) | 93.7% (active) | -5% | 99% (active) | 56.7% | 6% | 99% (active) | 93.4% (active) | 3% | 99% (active) | 78% (active) |
| CCOC(=O)N1CCN(CCCOc2ccc(Cl)cc2Cc2ccccc2)CC1 | 29% | 100% (active) | 99.7% (active) | 26% | 100% (active) | 99.7% (active) | 59% | 100% (active) | 99.8% (active) | 30% | 99% (active) | 99.5% (active) | 89% (active) | 100% (active) | 99.5% (active) | 24% | 100% (active) | 99.7% (active) |
| CCOC(=O)NC(NC(=O)OCC)C(=O)Nc1cccc2c(OC(=O)C(NC(=O)OCC)NC(=O)OCC)c(N=Nc3ccc(S(=O)(=O)Nc4nccs4)cc3)cc(N=Nc3ccc(S(=O)(=O)Nc4nccs4)cc3)c12 (tested in a mixture with another compound) | 94% (active) | 43% | 78.7% (active) | 97% (active) | 59% | 74.9% (active) | 96% (active) | 58% | 65.8% | 95% (active) | 70% (active) | 70.3% (active) | 95% (active) | 59% | 61.8% | 88% (active) | 29% | 83.1% (active) |
| CCCCCCCC/C=C\CCCCCCCCN1CCOCC1 | -2% | -2% | 99.2% (active) | 0% | -2% | 99.3% (active) | -4% | 5% | 99.2% (active) | 11% | 3% | 97.5% (active) | 15% | 19% | 99.1% (active) | -3% | 1% | 99.2% (active) |
| Cn1c2ccccc2c2nnc(N/N=C/c3ccccn3)nc21 | 26% | 98% (active) | 94.4% (active) | 21% | 97% (active) | 96.5% (active) | 23% | 98% (active) | 96.9% (active) | 8% | 97% (active) | 96.2% (active) | 13% | 99% (active) | 96.2% (active) | 22% | 98% (active) | 96.4% (active) |
| CC(=O)c1c2c(cc3c1CC1(C3)Cc3ccc4c(c3C1=O)CCC4)CCC2 (configuration not stated) | 3% | 1% | -0.85% | 7% | 5% | 17.2% | 18% | 7% | 5.75% | 15% | 16% | 6.8% | 12% | 39% | 55.2% | 7% | 6% | 36.4% |
| Oc1ccccc1/C=N/NC(=S)NC12CC3CC(CC(C3)C1)C2 | 7% | 19% | 81.3% (active) | 14% | 11% | 29.6% | 27% | 19% | 64.4% | -38% | 20% | 31.1% | 21% | 21% | 42.8% | 10% | 41% | 85.9% (active) |
